# Test results as given in publication PMC5540273 (PLoS ONE, 2017).
# Where “and” joins values, the source holds several entries; their conditions need not be identical. Equal entries are not always repeated. Where two headings read alike, the source gives them in different places.
# Legend:
# Conditions in all cases: n = 1
# [1] = tested on: LYN
# [2] = tested on: T1, LZK
# T1 construct: gene MAP3K13
# [3] = tested on: MAK
# [4] = tested on: MAP3K15
# [5] = tested on: MAP3K1
# [6] = tested on: MAP3K2
# [7] = tested on: MAP3K3
# [8] = tested on: MAP3K4
# [9] = tested on: MAP4K2
# [10] = tested on: MAP4K3
# [11] = tested on: MAP4K4
# [12] = tested on: MAP4K5
# [13] = tested on: MAPKAPK2
# [14] = tested on: MAPKAPK5
# [15] = tested on: MARK1
# [16] = tested on: MARK2
# [17] = tested on: MARK3
# [18] = tested on: MARK4
# [19] = tested on: MAST1
# [20] = tested on: T2, MEK1
# T2 construct: gene MAP2K1
# [21] = concentration: 1 μM, replicates: in singlicate
# [22] = concentration: 1 μM,replicates: in singlicate, 1 µM
# 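Note: KINOMEscan kinase panel screen.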
smiles,measurement,setting,value
Cc1c(Cn2ccn3c(=O)cc(N4CCOCC4)nc23)cccc1C(F)(F)F [GSK2289044],%Inh,[1]; [21],22%
same,%Inh,[2]; [21],0%
same,%Inh,[3]; [21],20%
same,%Inh,[4]; [21],0%
same,%Inh,[5]; [21],15%
same,%Inh,[6]; [21],7%
same,%Inh,[7]; [21],0%
same,%Inh,[8]; [21],20%
same,%Inh,[9]; [21],1%
same,%Inh,[10]; [21],0%
same,%Inh,[11]; [21],0%
same,%Inh,[12]; [21],0%
same,%Inh,[13]; [21],4%
same,%Inh,[14]; [21],0%
same,%Inh,[15]; [21],0%
same,%Inh,[16]; [21],5%
same,%Inh,[17]; [21],2%
same,%Inh,[18]; [21],0%
same,%Inh,[19]; [21],0%
same,%Inh,[20]; [21],0%
CC(C)(C)c1ccc(C(=O)Nc2cn3cc(-c4cccnc4)ccc3n2)cc1,%Inh,[1]; [21],16%
same,%Inh,[2]; [21],0%
same,%Inh,[3]; [21],46%
same,%Inh,[4]; [21],46%
same,%Inh,[5]; [21],1%
same,%Inh,[6]; [21],9%
same,%Inh,[7]; [21],26%
same,%Inh,[8]; [21],17%
same,%Inh,[9]; [21],0%
same,%Inh,[10]; [21],5%
same,%Inh,[11]; [21],15%
same,%Inh,[12]; [21],0%
same,%Inh,[13]; [21],0%
same,%Inh,[14]; [21],0%
same,%Inh,[15]; [21],36%
same,%Inh,[16]; [21],27%
same,%Inh,[17]; [21],0%
same,%Inh,[18]; [21],38%
same,%Inh,[19]; [21],0%
same,%Inh,[20]; [21],3%
NC(=O)c1nnc2ccccc2c1N,%Inh,[1]; [21],5%
same,%Inh,[2]; [21],0%
same,%Inh,[3]; [21],23%
same,%Inh,[4]; [21],30%
same,%Inh,[5]; [21],28%
same,%Inh,[6]; [21],31%
same,%Inh,[7]; [21],34%
same,%Inh,[8]; [21],15%
same,%Inh,[9]; [21],20%
same,%Inh,[10]; [21],4%
same,%Inh,[11]; [21],12%
same,%Inh,[12]; [21],11%
same,%Inh,[13]; [21],0%
same,%Inh,[14]; [21],0%
same,%Inh,[15]; [21],12%
same,%Inh,[16]; [21],0%
same,%Inh,[17]; [21],0%
same,%Inh,[18]; [21],19%
same,%Inh,[19]; [21],1%
same,%Inh,[20]; [21],40%
Cc1c(O)cccc1Nc1ccnc2ccc(C(F)(F)F)cc12.Cl [GW466413],%Inh,[1]; [21],0%
same,%Inh,[2]; [21],14%
same,%Inh,[3]; [21],0%
same,%Inh,[4]; [21],0%
same,%Inh,[5]; [21],2%
same,%Inh,[6]; [21],22%
same,%Inh,[7]; [21],47%
same,%Inh,[8]; [21],0%
same,%Inh,[9]; [21],0%
same,%Inh,[10]; [21],0%
same,%Inh,[11]; [21],0%
same,%Inh,[12]; [21],0%
same,%Inh,[13]; [21],8%
same,%Inh,[14]; [21],0%
same,%Inh,[15]; [21],0%
same,%Inh,[16]; [21],0%
same,%Inh,[17]; [21],0%
same,%Inh,[18]; [21],2%
same,%Inh,[19]; [21],0%
same,%Inh,[20]; [21],0%
COc1cccc(NC(=O)NC2CCN(c3ccnc(Nc4ccc(F)cc4)n3)C2)c1 (stereo not shown) [GSK1379721],%Inh,[1]; [21],0%
same,%Inh,[2]; [21],17%
same,%Inh,[3]; [21],32%
same,%Inh,[4]; [21],0%
same,%Inh,[5]; [21],5%
same,%Inh,[6]; [21],0%
same,%Inh,[7]; [21],0%
same,%Inh,[8]; [21],13%
same,%Inh,[9]; [21],2%
same,%Inh,[10]; [21],0%
same,%Inh,[11]; [21],83%
same,%Inh,[12]; [21],96.7%
same,%Inh,[13]; [21],0%
same,%Inh,[14]; [21],0%
same,%Inh,[15]; [21],0%
same,%Inh,[16]; [21],0%
same,%Inh,[17]; [21],9%
same,%Inh,[18]; [21],0%
same,%Inh,[19]; [21],17%
same,%Inh,[20]; [21],31%
COc1cccc(-c2cc(-c3c[nH]nc3-c3ccccn3)ccn2)c1 [GW680338],%Inh,[1]; [21],26%
same,%Inh,[2]; [21],28%
same,%Inh,[3]; [21],100%
same,%Inh,[4]; [21],0%
same,%Inh,[5]; [21],15%
same,%Inh,[6]; [21],0%
same,%Inh,[7]; [21],0%
same,%Inh,[8]; [21],15%
same,%Inh,[9]; [21],8%
same,%Inh,[10]; [21],0%
same,%Inh,[11]; [21],40%
same,%Inh,[12]; [21],1%
same,%Inh,[13]; [21],0%
same,%Inh,[14]; [21],1%
same,%Inh,[15]; [21],0%
same,%Inh,[16]; [21],12%
same,%Inh,[17]; [21],0%
same,%Inh,[18]; [21],0%
same,%Inh,[19]; [21],0%
same,%Inh,[20]; [21],16%
Cc1ccc(NC(=O)Nc2cccc(C(F)(F)F)c2)cc1 [GSK955403],%Inh,[1]; 1 µM,0%
same,%Inh,[2]; 1 µM,0%
same,%Inh,[3]; 1 µM,0%
same,%Inh,[4]; 1 µM,0%
same,%Inh,[5]; 1 µM,0%
same,%Inh,[6]; 1 µM,0%
same,%Inh,[7]; 1 µM,3%
same,%Inh,[8]; 1 µM,35%
same,%Inh,[9]; 1 µM,0%
same,%Inh,[10]; 1 µM,0%
same,%Inh,[11]; 1 µM,0%
same,%Inh,[12]; 1 µM,0%
same,%Inh,[13]; 1 µM,0%
same,%Inh,[14]; 1 µM,0%
same,%Inh,[15]; 1 µM,0%
same,%Inh,[16]; 1 µM,0%
same,%Inh,[17]; 1 µM,0%
same,%Inh,[18]; 1 µM,4%
same,%Inh,[19]; 1 µM,21%
same,%Inh,[20]; 1 µM,5%
CSc1nn2c(=O)cc(N3CCOCC3)nc2n1Cc1cccc(C(F)(F)F)c1C [GSK2363608],%Inh,[1]; [21],0%
same,%Inh,[2]; [21],0%
same,%Inh,[3]; [22],24% and 15%
same,%Inh,[4]; [22],5% and 0%
same,%Inh,[5]; [22],12% and 6%
same,%Inh,[6]; [22],10% and 13%
same,%Inh,[7]; [21],0%
same,%Inh,[8]; [22],18% and 30%
same,%Inh,[9]; [21],0%
same,%Inh,[10]; [22],0% and 10%
same,%Inh,[11]; [21],0%
same,%Inh,[12]; [21],0%
same,%Inh,[13]; [22],2% and 27%
same,%Inh,[14]; [21],0%
same,%Inh,[15]; [22],9% and 0%
same,%Inh,[16]; [21],0%
same,%Inh,[17]; [21],0%
same,%Inh,[18]; [22],15% and 0%
same,%Inh,[19]; [21],0%
same,%Inh,[20]; [21],0%
Cc1cccc(-c2nc(C)cc(Nc3ccncc3)n2)n1 [GSK257997],%Inh,[1]; [21],0%
same,%Inh,[2]; [21],0%
same,%Inh,[3]; [21],16%
same,%Inh,[4]; [21],0%
same,%Inh,[5]; [21],21%
same,%Inh,[6]; [21],0%
same,%Inh,[7]; [21],0%
same,%Inh,[8]; [21],14%
same,%Inh,[9]; [21],0%
same,%Inh,[10]; [21],0%
same,%Inh,[11]; [21],2%
same,%Inh,[12]; [21],0%
same,%Inh,[13]; [21],20%
same,%Inh,[14]; [21],0%
same,%Inh,[15]; [21],0%
same,%Inh,[16]; [21],0%
same,%Inh,[17]; [21],4%
same,%Inh,[18]; [21],0%
same,%Inh,[19]; [21],0%
same,%Inh,[20]; [21],0%
Cc1ccc(NC(=O)Nc2cc(C(C)(C)C)nn2-c2ccccc2)cc1 [GSK1014915],%Inh,[1]; [21],0%
same,%Inh,[2]; [21],0%
same,%Inh,[3]; [21],10%
same,%Inh,[4]; [21],16%
same,%Inh,[5]; [21],17%
same,%Inh,[6]; [21],17%
same,%Inh,[7]; [21],0%
same,%Inh,[8]; [21],3%
same,%Inh,[9]; [21],0%
same,%Inh,[10]; [21],10%
same,%Inh,[11]; [21],19%
same,%Inh,[12]; [21],11%
same,%Inh,[13]; [21],25%
same,%Inh,[14]; [21],0%
same,%Inh,[15]; [21],0%
same,%Inh,[16]; [21],0%
same,%Inh,[17]; [21],17%
same,%Inh,[18]; [21],10%
same,%Inh,[19]; [21],0%
same,%Inh,[20]; [21],0%
Cc1ccc(NC(=O)Nc2cccc(Cl)c2)cc1-c1ccc(C(=O)Nc2ccncc2)cc1 [GSK1398468],%Inh,[1]; [21],0%
same,%Inh,[2]; [21],0%
same,%Inh,[3]; [21],19%
same,%Inh,[4]; [21],0%
same,%Inh,[5]; [21],0%
same,%Inh,[6]; [21],0%
same,%Inh,[7]; [21],0%
same,%Inh,[8]; [21],7%
same,%Inh,[9]; [21],0%
same,%Inh,[10]; [21],0%
same,%Inh,[11]; [21],0%
same,%Inh,[12]; [21],0%
same,%Inh,[13]; [21],0%
same,%Inh,[14]; [21],0%
same,%Inh,[15]; [21],26%
same,%Inh,[16]; [21],0%
same,%Inh,[17]; [21],0%
same,%Inh,[18]; [21],12%
same,%Inh,[19]; [21],0%
same,%Inh,[20]; [21],100%
